# Data taken from PubChem BioAssay.
# For part of these data: Results with a measured potency or affinity are listed apart. Calls of active or inactive are those of the source.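 The calls were made as follows, unless noted: active = primary screen inhibitor hit that blocks the TRPC4 channel at some tested dose, yielding a dose curve; inactive = the rest.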
# Experiments:
# [1] = test system: TRPC4 beta (transient receptor potential cation channel C4), mouse; assay: TRPC4 cation channel opening, retest – cell-based, Fluo4 calcium, HEK293 TRPC4beta/mu-opioid, duplicates, 10 µM, confirmation (AID 2426;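 active = fluorescence ratio normalized to control raised more than 50% in primary screen plus both repeat runs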;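 as to activation: percent rise of integrated ratio over buffer wells lacking compound which define 0%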); settings: Fluo4 calcium fluorescence, at 10 µM; hits give high values
# [2] = test system: transient receptor potential cation channel C4 beta (TRPC4), mouse; assay: TRPC4 cation channel opening, second retest – cell-based, second round, Fluo4, HEK293 TRPC4beta/mu-opioid, 1 µM, confirmation (AID 2461;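 active = primary screen active and over 50% activation in each of two duplicate runs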); settings: Fluo4 calcium fluorescence, at 1 µM; hits give high values
# [3] = test system: TRPC4 (transient receptor potential cation channel C4 beta), mouse; assay: potentiation of DAMGO EC20 TRPC4 response – cell-based, second round, Fluo-4, HEK293 TRPC4beta/mu-opioid, 1 µM, confirmation (AID 2554;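 active = primary screen hit whose fluorescence ratio, in both repeats, exceeds the weak agonist control mean by 3 SD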); settings: DAMGO EC20, Fluo-4 calcium flux, at 1 µM; hits give high values
# [4] = test system: TRPC4 beta (transient receptor potential cation channel C4), mouse; assay: potentiation of DAMGO EC20 TRPC4 response – cell-based, Fluo-4, HEK293 TRPC4beta/mu-opioid, confirmation (AID 2555;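 active = primary screen hit whose calcium fluorescence ratio, in both repeats, exceeds the weak agonist control mean by 3 SD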); settings: DAMGO EC20, Fluo-4 calcium flux, at 10 µM; hits give high values
# [5] = biological target: Short transient receptor potential channel 4 (Mus musculus) (UniProt Q9QUQ5); assay: blockers of DAMGO-evoked TRPC4 calcium flux – cell-based, Fluo4, HEK293 TRPC4beta/mu-opioid, confirmation (AID 2636;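 active = calcium signal cut by more than 3 SD below the full-agonist control yet still positive, in both repeats and the earlier primary screen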); settings: at 10 µM; hits give high values
# [6] = biological target: Short transient receptor potential channel 4 (Mus musculus) (UniProt Q9QUQ5); assay: blockers of DAMGO-evoked TRPC4 calcium flux – cell-based, second round, Fluo4, HEK293 TRPC4beta/mu-opioid, 1 µM, confirmation (AID 2637;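 active = calcium signal ratio cut to more than 3 SD under the fully stimulated control mean yet still positive, in both repeats and the primary screen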); settings: at 1 µM; hits give high values
# [7] = biological target: Short transient receptor potential channel 4 (Mus musculus) (UniProt Q9QUQ5); assay: calcium entry via TRPC4 opening agents – cell-based, HEK293 TRPC4/mu-opioid, Fluo-4 calcium, dose response (AID 434937;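 active = primary screen activator hit with a dose response curve and TRPC4 channel activation at any tested dose; inactive = no activation, no dose response, or not a primary hit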)
# [8] = biological target: Short transient receptor potential channel 4 (Mus musculus) (UniProt Q9QUQ5); assay: potentiation of DAMGO-evoked TRPC4 calcium signal – cell-based, HEK293 TRPC4/mu-opioid, Fluo-4 calcium, EC20 DAMGO, dose response (AID 434941;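 active = earlier screen potentiator hit that boosts the TRPC4 ion channel at some dose, with a dose response; inactive = no potentiation, no dose response, or not a prior hit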;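 also: calcium entry triggered by an EC20 dose of DAMGO at the co-expressed mu-opioid receptor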)
# [9] = biological target: Short transient receptor potential channel 4 (Mus musculus) (UniProt Q9QUQ5); assay: block of DAMGO-driven TRPC4 calcium entry – cell-based, HEK293 TRPC4/mu-opioid, Fluo-4 calcium, dose response (AID 434942)
# [10] = biological target: Short transient receptor potential channel 6 (Mus musculus) (UniProt Q61143); assay: TRPC6 blockade by TRPC4 inhibitor hits – cell-based, HEK293, membrane potential dye, duplicate, selectivity assay for TRPC4 inhibitor project, confirmation (AID 434948;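 active = active in primary screen and both duplicates, each dropping signal beyond three positive-control SD with fluorescence still positive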); settings: HEK293 TRPC6, membrane potential dye fluorescence, at 10 µM, stimulated with maximal-effect acetylcholine; hits give high values
# [11] = biological target: Short transient receptor potential channel 6 (Mus musculus) (UniProt Q61143); assay: TRPC6 opening by TRPC4 activator hits – cell-based, HEK293, membrane potential dye, duplicate, selectivity assay for TRPC4 activator project, confirmation (AID 434950;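 active = membrane potential signal rise above negative control mean plus 3 SD in both duplicates, also active in the earlier TRPC4 screen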;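 as to activation: 0% = buffer only wells and 100% = acetylcholine maximal-effect wells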); settings: HEK293 TRPC6, membrane potential fluorescence, at 10 µM; activation: hits give high values; outcome: activation
# [12] = biological target: Short transient receptor potential channel 6 (Mus musculus) (UniProt Q61143); assay: positive modulators of mouse TRPC6 channel – HEK293 cells, membrane potential dye, duplicate, selectivity assay for TRPC4 potentiator project, confirmation (AID 434952;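 active = compound raising the membrane signal above positive-control mean plus 3 SD in both repeats, and a primary screen hit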); settings: HEK293 TRPC6, membrane potential dye fluorescence, at 10 µM, maximal acetylcholine added after compound; hits give high values
# [13] = biological target: Short transient receptor potential channel 4 (Mus musculus) (UniProt Q9QUQ5); assay: calcium flux activators in TRPC4/5HT1a cells, counter-screen for TRPC4 activator project, cell-based, second counter screen, HEK293 TRPC4/5HT1a, Fluo-4 (AID 434977;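 active = calcium signal rise above buffer-control mean plus 5 SD in both duplicates, and also a hit in the primary screen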;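 as to activation: plate controls were assay buffer for no effect and maximal serotonin response for full effect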); settings: Fluo-4 calcium flux, at 10 µM; hits give high values
# [14] = serotonin-gated TRPC4 signal block – cell-based, second counter screen, HEK293 TRPC4/5HT1a, Fluo-4, counter-screen for TRPC4 inhibitor project, confirmation (AID 434978;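 active = primary screen active whose calcium signal fell more than 3 SD beyond the full-serotonin control mean in both duplicate plates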;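 as to outcome: serotonin given first at submaximal then at maximal dose after compound preincubation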); settings: Fluo-4 calcium flux, at 10 µM, serotonin added to trigger calcium flux; hits give high values
# [15] = test system: TRPC4 (mouse), co-expressed with 5HT1a in HEK293; assay: enhancement of serotonin-evoked TRPC4 response – cell-based, second counter screen, HEK293 TRPC4/5HT1a, Fluo-4, counter-screen for TRPC4 potentiator project, confirmation (AID 434979;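 active = signal rise over 3 SD above mean of control wells given weak agonist, in both repeats and first screen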); settings: Fluo-4 calcium flux, at 10 µM, serotonin added at its EC20 dose; hits give high values
# [16] = nonspecific calcium rise without TRPC4 – cell-based, HEK293 mu-opioid receptor line, counter-screen for TRPC4 activator project, confirmation (AID 449723;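 active = hit in primary screen, with calcium signal over 5 SD above buffer well mean in both duplicates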;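 also: counter screen cells carry the mu-opioid receptor alone and lack TRPC4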); settings: HEK293 mu-opioid cells, Fluo-4 calcium fluorescence, at 10 µM; hits give high values
# [17] = nonspecific potentiation of DAMGO calcium response – cell-based, HEK293 mu-opioid receptor line, counter-screen for TRPC4 allosteric potentiator project, confirmation (AID 449724;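 active = calcium signal rise more than 3 SD above the low-dose agonist control mean, in both duplicate plates and the primary screen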); settings: HEK293 mu-opioid receptor cells, Fluo-4 calcium flux, at 10 µM, compound added before EC20 DAMGO stimulus; hits give high values
# Chain of Short transient receptor potential channel 6 (Mus musculus) (Q61143 whole entry, looked up): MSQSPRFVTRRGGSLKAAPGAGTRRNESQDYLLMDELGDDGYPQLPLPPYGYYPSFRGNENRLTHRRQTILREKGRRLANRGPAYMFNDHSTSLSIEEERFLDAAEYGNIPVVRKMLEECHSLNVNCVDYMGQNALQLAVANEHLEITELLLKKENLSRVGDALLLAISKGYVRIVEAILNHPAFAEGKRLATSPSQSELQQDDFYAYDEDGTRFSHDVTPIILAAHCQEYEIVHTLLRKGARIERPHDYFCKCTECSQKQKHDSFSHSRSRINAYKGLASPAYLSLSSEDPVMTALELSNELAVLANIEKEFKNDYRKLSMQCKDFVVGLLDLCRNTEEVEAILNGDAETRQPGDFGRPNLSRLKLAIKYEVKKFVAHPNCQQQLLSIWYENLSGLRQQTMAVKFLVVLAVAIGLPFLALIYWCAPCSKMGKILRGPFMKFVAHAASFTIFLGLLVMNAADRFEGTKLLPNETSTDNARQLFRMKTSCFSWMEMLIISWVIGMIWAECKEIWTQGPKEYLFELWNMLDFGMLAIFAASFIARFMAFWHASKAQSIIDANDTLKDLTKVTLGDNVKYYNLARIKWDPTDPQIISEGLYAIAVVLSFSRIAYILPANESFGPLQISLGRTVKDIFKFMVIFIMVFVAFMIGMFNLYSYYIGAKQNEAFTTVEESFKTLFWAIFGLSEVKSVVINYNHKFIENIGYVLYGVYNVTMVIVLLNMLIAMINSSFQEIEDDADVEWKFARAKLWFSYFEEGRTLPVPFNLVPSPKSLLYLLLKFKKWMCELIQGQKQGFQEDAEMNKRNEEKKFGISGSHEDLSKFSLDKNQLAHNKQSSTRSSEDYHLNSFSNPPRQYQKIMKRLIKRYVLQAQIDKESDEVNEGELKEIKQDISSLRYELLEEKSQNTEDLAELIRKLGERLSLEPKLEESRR
# Chain of Short transient receptor potential channel 4 (Mus musculus) (Q9QUQ5 whole entry, looked up): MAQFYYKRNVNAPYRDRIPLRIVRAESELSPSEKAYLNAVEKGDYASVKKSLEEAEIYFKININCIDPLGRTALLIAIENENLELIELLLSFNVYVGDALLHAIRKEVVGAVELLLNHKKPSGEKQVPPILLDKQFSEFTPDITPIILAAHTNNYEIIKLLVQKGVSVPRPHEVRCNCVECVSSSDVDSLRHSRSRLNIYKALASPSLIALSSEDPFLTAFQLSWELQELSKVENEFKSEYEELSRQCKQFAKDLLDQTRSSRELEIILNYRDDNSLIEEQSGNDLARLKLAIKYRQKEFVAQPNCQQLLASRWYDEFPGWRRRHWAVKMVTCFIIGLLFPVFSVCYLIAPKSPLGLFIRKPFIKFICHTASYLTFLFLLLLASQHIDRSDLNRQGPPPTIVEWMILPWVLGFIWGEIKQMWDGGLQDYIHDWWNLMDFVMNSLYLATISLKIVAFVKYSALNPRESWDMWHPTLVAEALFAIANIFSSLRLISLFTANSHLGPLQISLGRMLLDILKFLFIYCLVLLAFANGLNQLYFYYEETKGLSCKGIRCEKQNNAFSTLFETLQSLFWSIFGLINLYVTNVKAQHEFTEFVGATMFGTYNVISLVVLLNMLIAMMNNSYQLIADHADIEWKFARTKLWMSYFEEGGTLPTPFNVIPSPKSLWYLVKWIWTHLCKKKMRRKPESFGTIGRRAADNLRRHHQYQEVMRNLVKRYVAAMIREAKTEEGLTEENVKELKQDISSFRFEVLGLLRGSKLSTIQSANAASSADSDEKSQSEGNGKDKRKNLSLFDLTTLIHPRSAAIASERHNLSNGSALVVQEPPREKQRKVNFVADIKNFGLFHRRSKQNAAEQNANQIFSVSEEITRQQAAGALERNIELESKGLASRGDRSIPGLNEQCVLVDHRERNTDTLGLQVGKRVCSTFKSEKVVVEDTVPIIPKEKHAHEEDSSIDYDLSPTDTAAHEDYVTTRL
smiles,measurement,setting,value
CCc1cc2c(SCC(=O)N(C)C3CCS(=O)(=O)C3)ncnc2s1 (stereo not given),outcome,[1],inactive
same,outcome,[2],inactive
same,outcome,[3],inactive
same,potentiation,[4],35% (active)
same,outcome,[5],inactive
same,outcome,[6],inactive
same,outcome,[7],inactive
same,outcome,[8],inactive
same,outcome,[9],inactive
same,outcome,[10],inactive
same,outcome,[11],inactive
same,outcome,[12],inactive
same,outcome,[13],inactive
same,outcome,[14],inactive
same,potentiation,[15],42.5% (active)
same,outcome,[16],inactive
same,outcome,[17],inactive
Cc1cc(NC(=O)C(C)SCC(=O)N(Cc2ccccc2)c2ccccc2)no1 (stereo not given),outcome,[1],inactive
same,outcome,[2],inactive
same,outcome,[3],inactive
same,outcome,[4],inactive
same,inhibition,[5],90% (active)
same,outcome,[6],inactive
same,outcome,[7],inactive
same,outcome,[8],inactive
same,outcome,[9],inactive
same,outcome,[10],inactive
same,outcome,[11],inactive
same,outcome,[12],inactive
same,outcome,[13],inactive
same,inhibition,[14],25.3% (active)
same,outcome,[15],inactive
same,outcome,[16],inactive
same,outcome,[17],inactive
CC1CCN(CCCCOc2ccc([N+](=O)[O-])cc2)CC1,outcome,[1],inactive
same,outcome,[2],inactive
same,outcome,[3],inactive
same,outcome,[4],inactive
same,outcome,[5],inactive
same,outcome,[6],inactive
same,outcome,[7],inactive
same,outcome,[8],inactive
same,outcome,[9],inactive
same,outcome,[10],inactive
same,outcome,[11],inactive
same,outcome,[12],inactive
same,outcome,[13],inactive
same,outcome,[14],inactive
same,outcome,[15],inactive
same,outcome,[16],inactive
same,outcome,[17],inactive
Cc1cc(Oc2ccc(C(C)(C)C)cc2)nc(N2CCOCC2)n1,outcome,[1],inactive
same,outcome,[2],inactive
same,outcome,[3],inactive
same,potentiation,[4],7% (active)
same,outcome,[5],inactive
same,outcome,[6],inactive
same,outcome,[7],inactive
same,outcome,[8],inactive
same,outcome,[9],inactive
same,outcome,[10],inactive
same,outcome,[11],inactive
same,outcome,[12],inactive
same,outcome,[13],inactive
same,outcome,[14],inactive
same,potentiation,[15],21.6% (active)
same,outcome,[16],inactive
same,outcome,[17],inactive
CCNC(=S)N/N=C/c1cc(C)n(-c2ccc(Cl)cc2)c1C,outcome,[1],inactive
same,outcome,[2],inactive
same,outcome,[3],inactive
same,potentiation,[4],19% (active)
same,outcome,[5],inactive
same,outcome,[6],inactive
same,outcome,[7],inactive
same,outcome,[8],inactive
same,outcome,[9],inactive
same,outcome,[10],inactive
same,outcome,[11],inactive
same,outcome,[12],inactive
same,outcome,[13],inactive
same,outcome,[14],inactive
same,potentiation,[15],17.3% (active)
same,outcome,[16],inactive
same,outcome,[17],inactive
NC(=O)C(c1cccc(Cl)c1)c1ncc(C(F)(F)F)cc1Cl (stereo not given),outcome,[1],inactive
same,outcome,[2],inactive
same,outcome,[3],inactive
same,outcome,[4],inactive
same,outcome,[5],inactive
same,outcome,[6],inactive
same,outcome,[7],inactive
same,outcome,[8],inactive
same,outcome,[9],inactive
same,outcome,[10],inactive
same,outcome,[11],inactive
same,outcome,[12],inactive
same,outcome,[13],inactive
same,outcome,[14],inactive
same,potentiation,[15],7.72% (active)
same,outcome,[16],inactive
same,outcome,[17],inactive
COC(=O)/C=C1\SC(=NC(=O)c2cccc(Cl)c2)NC1=O,outcome,[1],inactive
same,outcome,[2],inactive
same,outcome,[3],inactive
same,outcome,[4],inactive
same,inhibition,[5],76% (active)
same,outcome,[6],inactive
same,outcome,[7],inactive
same,outcome,[8],inactive
same,outcome,[9],inactive
same,outcome,[10],inactive
same,outcome,[11],inactive
same,outcome,[12],inactive
same,outcome,[13],inactive
same,outcome,[14],inactive
same,outcome,[15],inactive
same,outcome,[16],inactive
same,outcome,[17],inactive
C=CCn1c(SCCN2CCCCC2)nc2c1c(=O)[nH]c(=O)n2C,outcome,[1],inactive
same,outcome,[2],inactive
same,potentiation,[3],27% (active)
same,potentiation,[4],16% (active)
same,outcome,[5],inactive
same,outcome,[6],inactive
same,outcome,[7],inactive
same,outcome,[8],inactive
same,outcome,[9],inactive
same,outcome,[10],inactive
same,outcome,[11],inactive
same,outcome,[12],inactive
same,outcome,[13],inactive
same,outcome,[14],inactive
same,potentiation,[15],20% (active)
same,outcome,[16],inactive
same,outcome,[17],inactive
CC(=O)Oc1c(C)cc(O)c2ccccc12,outcome,[1],inactive
same,outcome,[2],inactive
same,outcome,[3],inactive
same,outcome,[4],inactive
same,outcome,[5],inactive
same,outcome,[6],inactive
same,outcome,[7],inactive
same,outcome,[8],inactive
same,outcome,[9],inactive
same,outcome,[10],inactive
same,outcome,[11],inactive
same,outcome,[12],inactive
same,outcome,[13],inactive
same,outcome,[14],inactive
same,outcome,[15],inactive
same,outcome,[16],inactive
same,outcome,[17],inactive
O=C(N/N=C/c1ccccc1F)NC1CCCCC1,activation,[1],85% (active)
same,outcome,[2],inactive
same,potentiation,[3],12% (active)
same,potentiation,[4],77% (active)
same,outcome,[5],inactive
same,outcome,[6],inactive
same,outcome,[7],inactive
same,outcome,[8],inactive
same,outcome,[9],inactive
same,outcome,[10],inactive
same,activation,[11],36.5% (active)
same,outcome,[12],inactive
same,activation,[13],17.8% (active)
same,outcome,[14],inactive
same,potentiation,[15],107% (active)
same,outcome,[16],inactive
same,outcome,[17],inactive
CCN(CC)CCCNC(=S)N1CCN(c2nc3ccccc3n2CC)CC1,outcome,[1],inactive
same,outcome,[2],inactive
same,outcome,[3],inactive
same,outcome,[4],inactive
same,outcome,[5],inactive
same,outcome,[6],inactive
same,outcome,[7],inactive
same,outcome,[8],inactive
same,outcome,[9],inactive
same,outcome,[10],inactive
same,outcome,[11],inactive
same,outcome,[12],inactive
same,outcome,[13],inactive
same,outcome,[14],inactive
same,potentiation,[15],17.1% (active)
same,outcome,[16],inactive
same,outcome,[17],inactive
O=C(c1cc2cc(Br)cc(Br)c2oc1=O)N1CCCC1,outcome,[1],inactive
same,outcome,[2],inactive
same,outcome,[3],inactive
same,outcome,[4],inactive
same,outcome,[5],inactive
same,outcome,[6],inactive
same,outcome,[7],inactive
same,outcome,[8],inactive
same,outcome,[9],inactive
same,outcome,[10],inactive
same,outcome,[11],inactive
same,outcome,[12],inactive
same,outcome,[13],inactive
same,outcome,[14],inactive
same,potentiation,[15],15.8% (active)
same,outcome,[16],inactive
same,outcome,[17],inactive
CNC(=S)NNC(=O)c1cccn(Cc2cccc(C(F)(F)F)c2)c1=O,outcome,[1],inactive
same,outcome,[2],inactive
same,outcome,[3],inactive
same,potentiation,[4],14% (active)
same,outcome,[5],inactive
same,outcome,[6],inactive
same,outcome,[7],inactive
same,outcome,[8],inactive
same,outcome,[9],inactive
same,outcome,[10],inactive
same,outcome,[11],inactive
same,outcome,[12],inactive
same,outcome,[13],inactive
same,outcome,[14],inactive
same,outcome,[15],inactive
same,outcome,[16],inactive
same,outcome,[17],inactive
Cc1cc2cc(CN(Cc3cccs3)C(=S)NCc3ccco3)c(=O)[nH]c2cc1C,outcome,[1],inactive
same,outcome,[2],inactive
same,outcome,[3],inactive
same,outcome,[4],inactive
same,outcome,[5],inactive
same,outcome,[6],inactive
same,outcome,[7],inactive
same,outcome,[8],inactive
same,outcome,[9],inactive
same,outcome,[10],inactive
same,outcome,[11],inactive
same,outcome,[12],inactive
same,outcome,[13],inactive
same,outcome,[14],inactive
same,outcome,[15],inactive
same,outcome,[16],inactive
same,outcome,[17],inactive
O=C(Nc1c(F)cc(F)cc1Br)c1cc(-c2ccc(O)cc2)on1,outcome,[1],inactive
same,outcome,[2],inactive
same,outcome,[3],inactive
same,outcome,[4],inactive
same,outcome,[5],inactive
same,outcome,[6],inactive
same,outcome,[7],inactive
same,outcome,[8],inactive
same,outcome,[9],inactive
same,outcome,[10],inactive
same,outcome,[11],inactive
same,outcome,[12],inactive
same,outcome,[13],inactive
same,outcome,[14],inactive
same,outcome,[15],inactive
same,outcome,[16],inactive
same,outcome,[17],inactive
